Hits are enriched below; roughly 10% of the tested compounds scored in any of these assays.
IMPase cell inh: IMPase inhibition in cells | P97697 | CHO-M1 cells, IP1 accumulation, HTRF TR-FRET ratio | inhibition (IP1 accumulation), % at 46.1 µM | 120,000 tested, under 10 active | AID 901; active = well fitted curve in the direction sought with a large enough effect in the signal ratio, not every such curve was filed as active; inconclusive = small, poorly fitted or top-dose-only effect, or a change in a side signal; inactive = no such curve, though single readings can be large or run the other way; the % refers to the signal ratio;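 note: cells stimulated with carbachol in lithium chloride buffer; plate controls were DMSO basal wells for no effect and reference inhibitor wells for full effect; higher means more IMPase inhibition seen as more IP1 and lower FRET ratio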
Target sequence (P97697 whole entry, looked up): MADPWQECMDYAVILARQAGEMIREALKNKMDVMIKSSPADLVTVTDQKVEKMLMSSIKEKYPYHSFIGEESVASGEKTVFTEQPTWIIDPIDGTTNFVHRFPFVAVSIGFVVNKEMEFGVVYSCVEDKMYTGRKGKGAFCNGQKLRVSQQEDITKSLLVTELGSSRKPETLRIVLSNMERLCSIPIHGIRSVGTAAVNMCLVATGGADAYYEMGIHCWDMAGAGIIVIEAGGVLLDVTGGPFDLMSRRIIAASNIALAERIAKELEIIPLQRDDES
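In this qHTS, compounds (final up to 46 uM) act on CHO-M1 cells that are then activated through the M1 receptor with carbachol, in pH 7.4 buffer containing 50 mM LiCl, for 30 min. IP1 accumulation is quantified by the IP-One immunoassay.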
PNC inhibitor: perinucleolar compartment assembly inhibition. PC3M PTB-GFP, PNC prevalence imaging, 16 h; stronger effect = lower value. activity change (PNC), negative = inhibition, % at 10 µM. 140,000 compounds, 3.1% hits. AID 2417;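 active = readout at or below -70, meaning at least 70% loss of cells showing the perinucleolar compartment, a nuclear body marking cancer cells; inconclusive = readout between -30 and a set limit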;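 note: plate controls were DMSO wells for no effect and camptothecin positive control wells for full effect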
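Compounds are pinned in duplicate onto adhered PC3M cells stably expressing GFP-tagged PTB and incubated 16 h at 37 C. Cells are then fixed, nuclei stained with Hoechst, and PNC-positive cells counted.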
Luc counter: blocks Kinase-Glo luciferase, a counter-screen artifact; Kinase-Glo luciferase, ATP luminescence, 8 min; Potency, µM (titrated, usually from 38.3 µM), for inactives: at the top dose activity change, negative = inhibition, usual class: inhibitors; 200,000 compounds, 0.28% hits; AID 1379; active = well fitted inhibition curve with a large enough effect; inconclusive = small, poorly fitted or top-dose-only effect; note: potency is the fitted concentration of half-maximal effect; nearly all actives have a fitted effect of over 60% in size
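Compounds were added to a substrate mix at pH 7.2 (50 mM imidazole, 10 uM ATP, within the enzyme's linear range), followed by Kinase-Glo detection reagent; luminescence was measured after 8 minutes at ambient temperature.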
ALDH1A1 block: ALDH1A1 (human) enzyme inhibition | Potency, µM (top dose mostly 75.3 µM), for inactives: at the highest dose activity, negative = inhibition, hits mostly inhibitors | 220,000 compounds, 7.3% hits | AID 1030 | P00352 | Purified ALDH1A1, NADH fluorescence, propionaldehyde substrate;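 note: potency is the fitted concentration of half-maximal effect; plate controls were no enzyme wells and a reference inhibitor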
Target sequence (P00352 whole entry, looked up): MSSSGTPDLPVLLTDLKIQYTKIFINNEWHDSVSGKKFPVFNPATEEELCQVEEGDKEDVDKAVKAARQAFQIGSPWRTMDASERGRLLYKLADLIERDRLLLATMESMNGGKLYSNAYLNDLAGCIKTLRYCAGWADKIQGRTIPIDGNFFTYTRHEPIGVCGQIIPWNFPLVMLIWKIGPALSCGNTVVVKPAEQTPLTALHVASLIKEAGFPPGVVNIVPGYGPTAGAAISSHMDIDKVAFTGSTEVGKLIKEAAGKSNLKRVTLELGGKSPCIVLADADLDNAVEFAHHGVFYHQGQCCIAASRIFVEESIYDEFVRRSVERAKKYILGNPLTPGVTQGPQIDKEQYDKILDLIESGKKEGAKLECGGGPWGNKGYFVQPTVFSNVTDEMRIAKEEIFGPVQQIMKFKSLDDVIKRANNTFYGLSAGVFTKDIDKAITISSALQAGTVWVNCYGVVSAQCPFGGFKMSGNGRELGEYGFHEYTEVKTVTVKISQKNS
Lamin A splicing: changes lamin A minigene splicing in HeLa cells. Potency, µM (doses to about 46.1 µM), for the others: at the top dose ratio change, negative = inhibition, hits mostly inhibitors. 200,000 compounds, 0.01% hits. HeLa LMNA splicing GFP/RFP minigene ratio, 48 h; active = well fitted inhibition curve with a large enough effect in the signal ratio, with a control signal flat, not every such curve was filed as active; inconclusive = small, poorly fitted or top-dose-only effect, or effect the other way, or a change in a side signal; the % refers to the signal ratio; note: potency is the fitted concentration of half-maximal effect
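S3 HeLa stable clones carrying a lamin A-EGFP splicing minigene plus DsRed2 were seeded at 600 cells/well in Opti-MEM with 2% FBS, pin-dosed and incubated 48 h at 37°C. Acumen cytometry (488 nm) gave the GFP/RFP total-intensity ratio.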
HPGD block: HPGD (human) dehydrogenase inhibition | P15428 | purified HPGD, NADH fluorescence kinetic, PGE2 substrate | Potency, µM, inactives show at the top dose activity change, negative = inhibition, actives largely listed as inhibitors | 150,000 compounds, 4.3% hits | AID 894; note: potency is the fitted concentration of half-maximal effect
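20 nM HPGD preincubated 15 min at room temperature with compound in 50 mM Tris-HCl pH 8, 0.01% Tween 20. Started with 1 mM NAD+ and 30 uM prostaglandin E2; NADH fluorescence (360/450 nm) read 5 times over 30-s intervals, last minus first.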
Numbers without * were called inactive; [ ] = dose if it differs, or a comment. Unless noted, calls come from the whole dose curve; as a rule, active = well fitted inhibition curve with a large enough effect (not every such curve was filed as active); inconclusive = small, poorly fitted or top-dose-only effect, or another doubt; inactive = no such curve, though single readings can be large or run the other way. Unless noted, % is set by controls: 0 for no effect and ±100 for the full control effect.

How did Cc1cc2oc(C(=O)Nc3cccc(-c4nc5ccccc5o4)c3)c(C)c2cc1Cl do in these assays?
Lamin A splicing: 0%[46 µM]

How did CON(c1nc(N(C)C)nc(N(C)C)n1)S(=O)(=O)c1ccccc1Cl do in these assays?
IMPase cell inh: 2; PNC inhibitor: -100*; Luc counter: -5%; ALDH1A1 block: -8%; Lamin A splicing: 23%; HPGD block: -17%

How did O=C(CN1C(=O)COc2ccccc21)NCCC1=CCCCC1 do in these assays?
IMPase cell inh: 6; PNC inhibitor: 44; Luc counter: -2%; ALDH1A1 block: inconclusive; Lamin A splicing: 14%; HPGD block: 0%

How did CCOc1cc(OCC)cc(C(=O)NC(=S)Nc2cccc(C(F)(F)F)c2)c1 do in these assays?
IMPase cell inh: 5; PNC inhibitor: 22; Luc counter: -2%; ALDH1A1 block: 3.5µM*; Lamin A splicing: 6%; HPGD block: -27%

What do the screens show for `Cn1c(SCC(=O)N/N=C/C=C/c2ccccc2[N+](=O)[O-])nc2ccccc21`?
PNC inhibitor: 13; Luc counter: 2%; ALDH1A1 block: inconclusive; Lamin A splicing: -24%; HPGD block: -5%

Results for Cc1ccc2c(c1)cc(C)c1nnc(SCC(=O)NCc3ccco3)n12 ?
IMPase cell inh: -2; PNC inhibitor: 16; Luc counter: -1%; ALDH1A1 block: 1%; Lamin A splicing: 3%; HPGD block: -21%

What do the screens show for `O=C(NCc1ccco1)C12CN(Cc3ccccc3)CC1C(c1ccc([N+](=O)[O-])cc1)=NO2` (stereo not given)?
IMPase cell inh: 5; PNC inhibitor: -1; Luc counter: 3%; ALDH1A1 block: 4µM*; Lamin A splicing: 4%; HPGD block: -13%

How did Cc1cc(C(=O)Nc2ccc(OCc3ccccc3)cc2)c(C)o1 do in these assays?
Luc counter: 11µM*; ALDH1A1 block: inconclusive

What do the screens show for `O=C(NC1CCCCCC1)c1cc2n(n1)C(C(F)(F)F)CC(c1ccco1)N2` (stereo not given)?
IMPase cell inh: 2; PNC inhibitor: 7; Luc counter: 2%; ALDH1A1 block: -9%; Lamin A splicing: -4%; HPGD block: -9%

How did COc1ccc(-n2c(Cc3cccn3C)nnc2SCC(=O)Nc2ccccc2F)cc1 do in these assays?
IMPase cell inh: 5; PNC inhibitor: -108*; Luc counter: 7%; ALDH1A1 block: 16µM*; Lamin A splicing: -7%; HPGD block: 1%

How did Cc1ccc(CNC(=O)CN2Cc3ccccc3C2=O)cc1 do in these assays?
Lamin A splicing: 3%[46 µM]

What do the screens show for `COc1ccc(NC(=O)N2CCC3(CC2)CCN(S(=O)(=O)c2ccccc2)CC3)cc1`?
Luc counter: -1%; ALDH1A1 block: 2%; HPGD block: -2%

How did O=C(Nc1c(-c2ccccc2)nc2ccccn12)c1ccco1 do in these assays?
IMPase cell inh: -4; PNC inhibitor: -82*; Luc counter: 0%; ALDH1A1 block: -12%; Lamin A splicing: -2%; HPGD block: -2%

How did O=C1C(=C2CCCCC2)SC(=S)N1Cc1ccco1 do in these assays?
IMPase cell inh: -1; PNC inhibitor: 41; Luc counter: -2%; ALDH1A1 block: 18µM*; Lamin A splicing: -13%; HPGD block: inconclusive

Results for CC(C)Cc1cc(C(=O)Nc2sc3c(c2C#N)CCCC3)no1 ?
IMPase cell inh: -3; PNC inhibitor: 35; Luc counter: -2%; ALDH1A1 block: 18µM*; Lamin A splicing: inconclusive; HPGD block: 28µM*

What do the screens show for `Cc1ccc(C2CC(=O)Oc3cc(C)c(Cl)c(C)c32)cc1` (stereo not given)?
Luc counter: -2%[39.9 µM]; ALDH1A1 block: -13%; HPGD block: -16%

What do the screens show for `O=C(O)[C@H]1CCc2ccc3ccccc3c2[C@H]1c1cccc2ccccc12`?
Luc counter: -4%[7.66 µM]; ALDH1A1 block: 10%[13.5 µM]; HPGD block: -2%

How did Cc1cccc(N2CCN(C3=NC(=O)C(=C4CCCCC4)S3)CC2)c1 do in these assays?
IMPase cell inh: 11; PNC inhibitor: inconclusive; Luc counter: 14%; ALDH1A1 block: 6.3µM*; Lamin A splicing: inconclusive; HPGD block: -6%

How did Cn1c(CC(=O)Nc2ccc(Cl)c(Cl)c2)nnc1SCC(=O)N1CCN(c2ccccc2)CC1 do in these assays?
IMPase cell inh: 4; PNC inhibitor: inconclusive; Luc counter: 2%; ALDH1A1 block: -2%; Lamin A splicing: 18%; HPGD block: 0%

Results for O=c1oc2cc(O)ccc2c2oc3cc(O)ccc3c12 ?
PNC inhibitor: 76; Luc counter: -2%; ALDH1A1 block: inconclusive; Lamin A splicing: inconclusive; HPGD block: inconclusive

What do the screens show for `CC(=O)NCCC(Cc1ccccc1)c1ccco1` (stereo not given)?
IMPase cell inh: 1; PNC inhibitor: -100*; Luc counter: -3%; ALDH1A1 block: -6%; Lamin A splicing: -6%; HPGD block: -11%

How did CCCN(CCC)C(=O)SCC do in these assays?
ALDH1A1 block: 8%; HPGD block: -2%

How did N#CCCS(=O)(=O)c1nnnn1-c1ccccc1 do in these assays?
IMPase cell inh: 2; PNC inhibitor: inconclusive; Luc counter: -4%; ALDH1A1 block: 0.45µM*; Lamin A splicing: inconclusive; HPGD block: inconclusive

Results for Cc1ccc(S(=O)(=O)Nc2nc3ccc(S(C)(=O)=O)cc3s2)cc1 ?
IMPase cell inh: -6; PNC inhibitor: inconclusive; Luc counter: 4%; ALDH1A1 block: inconclusive; Lamin A splicing: -5%; HPGD block: 25µM*

Results for O=C(NCC1CCCO1)/C(=C/c1ccccc1)NC(=O)c1ccccc1 (stereo not given) ?
Luc counter: 2%; ALDH1A1 block: inconclusive

Results for O=C(NCc1ccccc1F)C1CCN(Cc2cc3ccccc3n2Cc2cccc(Cl)c2)CC1 ?
Lamin A splicing: -8%[46 µM]

Results for COc1ccc(/C=C2\SC(=S)N(N3C(=O)CCC3=O)C2=O)cc1O ?
Luc counter: 0%; ALDH1A1 block: inconclusive; Lamin A splicing: inconclusive

How did Cc1ccc(C(=S)N2CCN(Cc3ccccc3)CC2)cc1 do in these assays?
Luc counter: 2%; ALDH1A1 block: inconclusive; Lamin A splicing: inconclusive

Results for COc1ccccc1-c1nnc2sc(COc3ccc(Cl)cc3Cl)nn12 ?
IMPase cell inh: 5; PNC inhibitor: 54; Luc counter: 0%; ALDH1A1 block: 12%; Lamin A splicing: inconclusive; HPGD block: 1.3µM*

What do the screens show for `CCCNC(=O)OC[C@@H]1O[C@H](CCO/N=C\c2ccc(C(=O)N3[C@H](c4ccc(C)cc4)[C@@H](C)CC[C@H]3C(=O)OC)cc2)C=C[C@@H]1Oc1ccc(OC)cc1`?
ALDH1A1 block: -5%[13.5 µM]

Compound activity (PubChem BioAssay)
